Consider 17 molecules from ChEMBL document CHEMBL2218924, “A broad activity screen in support of a chemogenomic map for kinase signalling research and drug discovery” (Biochem J, 2013).

The target of assay [1] is Serine/threonine-protein kinase PLK3 (Homo sapiens) (UniProt Q9H4B4). The conditions noted are these: at 1 µM.
Assay [2] has the same target. The conditions noted are these: at 10 µM.
For assay [3], the target named is T1, cAMP-dependent protein kinase catalytic subunit PRKX (Homo sapiens) (UniProt P51817).
T1 sequence (whole entry): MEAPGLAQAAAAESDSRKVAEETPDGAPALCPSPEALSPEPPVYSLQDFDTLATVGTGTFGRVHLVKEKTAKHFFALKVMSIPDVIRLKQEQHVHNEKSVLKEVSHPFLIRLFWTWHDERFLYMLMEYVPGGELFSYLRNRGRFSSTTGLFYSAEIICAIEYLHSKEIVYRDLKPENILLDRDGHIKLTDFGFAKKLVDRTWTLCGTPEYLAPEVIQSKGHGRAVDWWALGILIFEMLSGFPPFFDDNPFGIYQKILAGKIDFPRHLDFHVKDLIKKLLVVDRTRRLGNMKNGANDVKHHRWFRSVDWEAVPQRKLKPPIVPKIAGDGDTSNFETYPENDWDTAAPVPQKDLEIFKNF
The conditions noted are these: at 1 µM.

Assay [4] deals with T1, cAMP-dependent protein kinase catalytic subunit PRKX (Homo sapiens). The conditions noted are these: at 10 µM.
Assay [5] deals with Protein-tyrosine kinase 2-beta (Homo sapiens) (UniProt Q14289). The conditions noted are these: at 1 µM.
The target is the same in assay [6]. The conditions noted are these: at 10 µM.
The target in assay [7] is Receptor-interacting serine/threonine-protein kinase 2 (Homo sapiens) (UniProt O43353). The conditions noted are these: at 1 µM.
For assay [8] the target is unchanged. The conditions noted are these: at 10 µM.
Assay [9] addresses Rho-associated protein kinase 1 (Homo sapiens) (UniProt Q13464). The conditions noted are these: at 1 µM.
Assay [10] has the same target. The conditions noted are these: at 10 µM.

Chain of Serine/threonine-protein kinase PLK3 (Homo sapiens) (Q9H4B4 whole entry, looked up): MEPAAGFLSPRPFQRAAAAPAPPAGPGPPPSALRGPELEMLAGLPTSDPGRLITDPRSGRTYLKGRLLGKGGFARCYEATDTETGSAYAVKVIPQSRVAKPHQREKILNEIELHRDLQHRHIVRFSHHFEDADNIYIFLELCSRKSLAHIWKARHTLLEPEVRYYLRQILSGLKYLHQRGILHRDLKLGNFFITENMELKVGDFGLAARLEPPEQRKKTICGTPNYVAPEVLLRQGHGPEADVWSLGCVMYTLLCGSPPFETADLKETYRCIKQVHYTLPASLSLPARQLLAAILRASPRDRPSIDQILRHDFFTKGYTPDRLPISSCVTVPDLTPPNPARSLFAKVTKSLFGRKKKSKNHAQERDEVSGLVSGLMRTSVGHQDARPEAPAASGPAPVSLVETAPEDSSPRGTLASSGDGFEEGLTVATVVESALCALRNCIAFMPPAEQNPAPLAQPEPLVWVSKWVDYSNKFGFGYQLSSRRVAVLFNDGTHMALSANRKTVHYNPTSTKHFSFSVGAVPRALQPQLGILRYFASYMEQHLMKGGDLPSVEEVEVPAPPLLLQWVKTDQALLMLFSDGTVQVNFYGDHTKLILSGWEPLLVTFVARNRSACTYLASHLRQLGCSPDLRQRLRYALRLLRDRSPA
Chain of Receptor-interacting serine/threonine-protein kinase 2 (Homo sapiens) (O43353 whole entry): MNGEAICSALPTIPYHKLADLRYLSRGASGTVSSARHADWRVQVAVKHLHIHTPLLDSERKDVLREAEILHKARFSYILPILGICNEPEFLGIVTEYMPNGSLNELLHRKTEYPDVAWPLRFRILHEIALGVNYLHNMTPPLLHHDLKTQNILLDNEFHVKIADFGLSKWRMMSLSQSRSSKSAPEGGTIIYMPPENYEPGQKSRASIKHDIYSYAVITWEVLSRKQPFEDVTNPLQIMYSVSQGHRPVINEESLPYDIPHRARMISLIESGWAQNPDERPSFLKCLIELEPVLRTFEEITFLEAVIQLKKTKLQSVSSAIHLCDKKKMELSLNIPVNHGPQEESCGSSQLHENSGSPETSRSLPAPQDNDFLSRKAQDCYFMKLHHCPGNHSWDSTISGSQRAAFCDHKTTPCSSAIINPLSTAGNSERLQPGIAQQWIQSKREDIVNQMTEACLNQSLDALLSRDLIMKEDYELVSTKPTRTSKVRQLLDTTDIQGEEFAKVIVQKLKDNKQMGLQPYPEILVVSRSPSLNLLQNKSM
Chain of Protein-tyrosine kinase 2-beta (Homo sapiens) (Q14289 whole entry, looked up): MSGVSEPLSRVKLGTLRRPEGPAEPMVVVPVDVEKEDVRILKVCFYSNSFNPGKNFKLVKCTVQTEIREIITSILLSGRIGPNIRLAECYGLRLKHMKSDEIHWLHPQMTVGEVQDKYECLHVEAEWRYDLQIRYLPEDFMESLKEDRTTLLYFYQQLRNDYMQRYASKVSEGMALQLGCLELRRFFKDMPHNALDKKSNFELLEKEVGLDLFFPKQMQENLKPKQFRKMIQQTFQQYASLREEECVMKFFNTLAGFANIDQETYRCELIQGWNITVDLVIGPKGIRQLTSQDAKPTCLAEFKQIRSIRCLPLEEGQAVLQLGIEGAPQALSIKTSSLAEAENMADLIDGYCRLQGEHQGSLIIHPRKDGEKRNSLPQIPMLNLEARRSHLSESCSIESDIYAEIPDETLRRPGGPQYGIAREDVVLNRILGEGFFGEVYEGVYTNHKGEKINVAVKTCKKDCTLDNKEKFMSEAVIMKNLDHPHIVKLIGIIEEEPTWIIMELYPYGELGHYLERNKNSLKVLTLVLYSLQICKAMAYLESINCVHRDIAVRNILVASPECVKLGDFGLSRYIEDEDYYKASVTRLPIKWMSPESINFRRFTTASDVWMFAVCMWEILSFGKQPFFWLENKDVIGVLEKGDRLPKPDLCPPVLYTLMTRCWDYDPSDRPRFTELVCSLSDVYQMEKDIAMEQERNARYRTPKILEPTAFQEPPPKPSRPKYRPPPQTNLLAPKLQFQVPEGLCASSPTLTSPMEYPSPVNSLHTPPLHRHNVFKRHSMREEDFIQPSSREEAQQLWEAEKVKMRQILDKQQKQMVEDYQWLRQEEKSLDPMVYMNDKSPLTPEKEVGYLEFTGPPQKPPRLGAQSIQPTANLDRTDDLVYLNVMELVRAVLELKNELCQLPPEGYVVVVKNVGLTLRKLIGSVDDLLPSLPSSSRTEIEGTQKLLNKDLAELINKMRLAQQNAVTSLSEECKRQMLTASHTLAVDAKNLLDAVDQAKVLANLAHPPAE
Chain of Rho-associated protein kinase 1 (Homo sapiens) (Q13464 2-1354 limits assumed): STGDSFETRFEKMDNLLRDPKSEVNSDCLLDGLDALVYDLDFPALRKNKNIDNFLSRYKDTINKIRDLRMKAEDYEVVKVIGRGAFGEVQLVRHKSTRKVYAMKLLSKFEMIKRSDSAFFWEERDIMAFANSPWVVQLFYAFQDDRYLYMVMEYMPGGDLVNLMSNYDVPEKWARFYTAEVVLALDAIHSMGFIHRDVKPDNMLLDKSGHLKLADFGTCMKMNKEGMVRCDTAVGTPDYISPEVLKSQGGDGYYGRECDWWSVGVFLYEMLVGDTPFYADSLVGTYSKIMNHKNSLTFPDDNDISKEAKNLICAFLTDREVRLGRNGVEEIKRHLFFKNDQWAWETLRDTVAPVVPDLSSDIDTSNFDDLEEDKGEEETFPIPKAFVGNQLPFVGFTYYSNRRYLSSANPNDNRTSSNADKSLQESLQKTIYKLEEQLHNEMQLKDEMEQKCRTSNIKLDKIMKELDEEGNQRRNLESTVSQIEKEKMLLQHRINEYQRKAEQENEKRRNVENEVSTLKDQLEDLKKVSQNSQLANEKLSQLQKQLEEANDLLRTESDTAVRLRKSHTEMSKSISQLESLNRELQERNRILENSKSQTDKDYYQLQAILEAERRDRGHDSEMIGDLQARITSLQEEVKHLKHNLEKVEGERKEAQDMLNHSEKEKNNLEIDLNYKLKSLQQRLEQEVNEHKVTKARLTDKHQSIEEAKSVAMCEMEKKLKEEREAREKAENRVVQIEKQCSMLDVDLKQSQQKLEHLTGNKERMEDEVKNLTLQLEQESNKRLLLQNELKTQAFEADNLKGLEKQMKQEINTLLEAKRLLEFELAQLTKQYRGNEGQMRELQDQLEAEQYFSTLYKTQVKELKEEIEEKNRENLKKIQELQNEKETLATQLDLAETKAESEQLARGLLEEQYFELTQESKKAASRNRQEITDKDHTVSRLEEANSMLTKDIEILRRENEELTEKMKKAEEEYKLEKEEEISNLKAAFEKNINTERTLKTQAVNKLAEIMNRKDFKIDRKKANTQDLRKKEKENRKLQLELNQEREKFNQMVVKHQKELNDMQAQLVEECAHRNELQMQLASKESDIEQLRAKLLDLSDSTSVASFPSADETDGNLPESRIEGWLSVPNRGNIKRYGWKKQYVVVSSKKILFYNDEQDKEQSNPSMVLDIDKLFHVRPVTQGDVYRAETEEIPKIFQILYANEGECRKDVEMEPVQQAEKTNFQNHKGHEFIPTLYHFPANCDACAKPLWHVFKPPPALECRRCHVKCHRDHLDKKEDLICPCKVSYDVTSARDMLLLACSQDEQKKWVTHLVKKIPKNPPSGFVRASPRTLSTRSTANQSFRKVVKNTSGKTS

For orientation: residual activity means the signal under treatment as a percentage of the control signal. For `O=c1cc(-c2cccc3c2Sc2ccccc2S3)oc(N2CCOCC2)c1`, the residual activity is 107% (inactive) in assay [1]; 95% in assay [2]; 95% in [3]; 72% in assay [4]; 91% in [5]; 112% in assay [6]. Further, the residual activity in assay [7] was 94%; in [8], 96%; in assay [9] it was 102%; in assay [10] it was 96%.

Take `O=C1NC(=O)/C(=C/c2ccc3c(c2)OC(F)(F)O3)S1`: the residual activity in assay [1] was 94% (inactive); in [2] it was 96%; in assay [3], 88%; in [4], 77%; in assay [5] it was 135%; in assay [6] it was 101%. In addition, the residual activity amounted to 99% in assay [7], 83% in assay [8], 95% in [9] and 116% in assay [10].

In the case of `Cc1ccc(NC2=CC(=O)c3sc(C)nc3C2=O)cc1`, the residual activity is 97% (inactive) in [1]; 91% in [2]; 102% in assay [3]; 97% in assay [4]; 108% in assay [5]; 102% in [6]. Besides, the residual activity amounted to 81% in assay [7], 89% in assay [8], 117% in [9] and 102% in assay [10].

For `Cn1cc(/C=C2\C(=O)Nc3ccc(S(N)(=O)=O)cc32)c2ccccc21`, the residual activity was 100% (inactive) in assay [1]; 99% in [2]; 88% in assay [3]; 59% in assay [4]; 22% in assay [5]; 5% in assay [6]. For the same molecule, the residual activity is 52% in assay [7], 51% in assay [8], 92% in [9] and 87% in assay [10].

As for `Nc1ccc2ncnc(NCCc3ccc(Oc4ccccc4)cc3)c2c1`, the residual activity in assay [1] was 102% (inactive); in assay [2] it was 96%; in assay [3], 109%; in [4], 58%; in [5] it was 88%; in assay [6], 72%. Also, the residual activity in assay [7] was found to be 102%; in assay [8], 88%; in assay [9], 106%; in assay [10], 100%.

Turning to `CO[C@H]1C[C@@H]2CC[C@@H](C)[C@@](O)(O2)C(=O)C(=O)N2CCCC[C@H]2C(=O)O[C@H]([C@H](C)C[C@@H]2CC[C@@H](O)[C@H](OC)C2)CC(=O)[C@H](C)/C=C(\C)[C@@H](O)[C@@H](OC)C(=O)[C@H](C)C[C@H](C)/C=C/C=C/C=C/1C`, the residual activity in assay [1] was 93% (inactive); in [2], 94%; in assay [3] it was 98%; in assay [4], 94%; in assay [5], 119%; in assay [6], 99%. Moreover, the residual activity in assay [7] was 84%; in assay [8], 84%; in assay [9] it was 127%; in assay [10], 140%.

Regarding `NC(=O)c1ccc2[nH]c(-c3ccc(Oc4ccc(Cl)cc4)cc3)nc2c1`, the residual activity in [1] was 97% (inactive); in assay [2] it was 91%; in [3], 72%; in [4], 112%; in [5], 100%; in assay [6] it was 86%. The residual activity in assay [7] was 82%; in [8], 66%; in assay [9], 123%; in [10] it was 118%.

For `Cc1cc2ncc(-c3ccccc3)nc2cc1C`, the residual activity was 87% (inactive) in [1]; 92% in assay [2]; 108% in assay [3]; 97% in [4]; 126% in assay [5]; 101% in assay [6]. Moreover, the residual activity in assay [7] was 108%; in assay [8], 82%.

With `COc1ccc(S(=O)(=O)N(CCO)c2ccccc2CN(C)C/C=C/c2ccc(Cl)cc2)cc1`, the residual activity in assay [1] is 87% (inactive); in [2] it was 96%; in assay [3], 88%; in assay [4], 51%; in assay [5], 109%; in assay [6] it was 96%. In addition, the residual activity is 92% in assay [7], 91% in assay [8], 134% in assay [9] and 124% in assay [10].

As to `Ic1cccc(CSc2nnc(-c3ccncc3)o2)c1`, the residual activity in [1] was 87% (inactive); in assay [2], 94%; in assay [3], 57%; in [4] it was 71%; in assay [5], 103%; in [6], 101%. The residual activity in assay [7] amounted to 82%; in [8] it was 78%; in assay [9] it was 113%; in assay [10], 98%.

For the molecule `CCN(CC)CCCCN1c2ccccc2Oc2ccc(Cl)cc21`, the residual activity is 101% (inactive) in assay [1]; 99% in [2]; 109% in [3]; 101% in assay [4]; 131% in assay [5]; 115% in assay [6]. For the same molecule, the residual activity in [7] was 105%; in [8], 85%; in assay [9] it was 113%; in assay [10], 121%.

Regarding `CC[n+]1c(/C=C/N(C)c2ccccc2)n(-c2ccccc2)c2ccc(-c3nc4ccccc4s3)cc21`, the residual activity was 99% (inactive) in [1]; 103% in [2]; 108% in assay [3]; 63% in assay [4]; 139% in assay [5]; 83% in [6]. Besides, the residual activity in assay [7] was 93%; in [8] it was 88%; in assay [9], 110%; in [10], 102%.

For the molecule `O=C1c2ccccc2-[n+]2ccc3c([nH]c4ccccc43)c21`, the residual activity was 98% (inactive) in assay [1]; 91% in assay [2]; 92% in assay [3]; 53% in assay [4]; 101% in assay [5]; 97% in assay [6]. Moreover, the residual activity in assay [7] amounted to 90%; in [8], 88%; in assay [9], 126%; in assay [10], 115%.

Consider `COc1cc2ncnc(Nc3ccc(Oc4ccccc4)cc3)c2cc1OC`, for which the residual activity was 87% (inactive) in assay [1]; 95% in assay [2]; 92% in assay [3]; 132% in [4]; 96% in assay [5]; 69% in assay [6]. Moreover, the residual activity in [7] came out at 28%; in assay [8], 19%; in [9], 115%; in assay [10], 126%.

On to `CCC(=O)Nc1ccc2ncnc(Nc3cccc(Br)c3)c2c1`, for which the residual activity in assay [1] is 89% (inactive); in [2] it was 86%; in assay [3], 89%; in [4] it was 94%; in [5], 126%; in assay [6], 95%. For the same molecule, the residual activity in assay [7] is 50%; in assay [8] it was 32%; in assay [9] it was 115%; in assay [10] it was 120%.

Take `Cc1cncc2cccc(S(=O)(=O)N3CCCN(C(=O)CN)C[C@H]3C)c12`: the residual activity in assay [1] is 98% (inactive); in [2], 92%; in [3], 57%; in [4], 13%; in assay [5], 122%; in assay [6], 55%. Further, the residual activity is 95% in assay [7], 76% in [8], 34% in assay [9] and 14% in assay [10].

Consider `Cc1nc2cc3nc(-c4cccs4)cnc3cc2n1C`, for which the residual activity was 101% (inactive) in [1]; 105% in [2]; 108% in assay [3]; 101% in [4]; 123% in assay [5]; 87% in assay [6]. The residual activity in assay [7] turned out to be 84%; in assay [8], 49%; in assay [9] it was 102%; in assay [10], 107%.
